Test results published in PubChem BioAssay (NCATS).
Records with an inconclusive call do not appear. Activity calls are given as the source filed them. Unless noted, calls come from the whole dose curve; as a rule, active = well fitted curve in either direction with a large enough effect (not every such curve was filed as active); inconclusive = small, poorly fitted or top-dose-only effect, or another doubt; inactive = flat fitted curve, though single readings scatter.

Experiments:
[1] = AP1 Signaling Pathway (AID 357); conditions: ME-180 AP-1-bla reporter, EGF-induced, beta-lactamase ratio, 5 h; at 7.69 µM (top of the series) unless noted; note: % is set by controls: 0 for no effect and ±100 for the full control effect
How it was run: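 AP-1-bla ME-180 cells with beta-lactamase reporter under AP-1 response element, stimulated with EC50 EGF; compounds titrated, 5 hours at 37 degrees Celsius. CCF4 read at 460/530 nm ratio; positive and negative modulators judged by AC50.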

[2] = biological target: Cytochrome P450 1A2 (Homo sapiens) (UniProt P05177); test: p450-cyp1a2 (AID 410; calls by dose curve; note: potency is the fitted concentration of half-maximal effect;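 for activity change, negative = inhibition: -100% = full effect of reference inhibitor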)
Sequence of Cytochrome P450 1A2 (Homo sapiens) (P05177 whole entry, looked up): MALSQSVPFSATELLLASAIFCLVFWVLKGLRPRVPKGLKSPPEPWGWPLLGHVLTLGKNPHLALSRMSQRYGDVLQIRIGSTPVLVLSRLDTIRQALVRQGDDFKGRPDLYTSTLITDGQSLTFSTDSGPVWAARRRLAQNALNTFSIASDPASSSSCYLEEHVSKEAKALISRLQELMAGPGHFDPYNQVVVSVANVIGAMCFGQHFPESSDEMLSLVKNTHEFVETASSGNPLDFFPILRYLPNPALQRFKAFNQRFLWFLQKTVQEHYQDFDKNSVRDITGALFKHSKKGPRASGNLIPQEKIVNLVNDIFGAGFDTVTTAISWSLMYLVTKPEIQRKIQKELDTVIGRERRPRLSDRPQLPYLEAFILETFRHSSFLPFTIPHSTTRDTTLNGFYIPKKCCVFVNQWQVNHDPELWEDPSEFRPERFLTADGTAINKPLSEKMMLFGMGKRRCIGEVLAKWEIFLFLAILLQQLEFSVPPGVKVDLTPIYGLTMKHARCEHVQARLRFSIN
How it was run: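 20nM CYP1A2, 100uM Luciferin-ME (=Km), 100mM KPO4; cpd 10 min RT; +NADPH regen, 60 min RT; stop/detect 20 min; luminescence. Normalized to furafylline 57 uM = full inhibition.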

[3] = NFAT Signaling Pathway (AID 444); conditions: Jurkat NFAT-bla M1, carbachol, beta-lactamase ratio, 5 h; at 7.69 µM (top of the series) unless noted;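 note: carbachol stimulus at about its EC50 of 1 µM final; % is set by controls: 0 for no effect and ±100 for the full control effect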
How it was run: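 Read-out: CCF4 FRET ratio (460 nm/530 nm) after 1 h RT dye loading, used for %activity and AC50 from titration series. Cells: Jurkat NFAT-β-lactamase/M1 line, treated with compound plus 1 uM carbachol for 5 h, 37 °C.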

[4] = Stat Signaling Pathway (AID 446); conditions: ME-180 (cervical carcinoma) SIE beta-lactamase reporter, IL-6 stimulated, 5 h; at 7.69 µM (top of the series) unless noted;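 note: ME-180 cervical cancer cells given 40 pM IL-6 alongside compound; SIE-controlled beta-lactamase reporter measured as 460/530 nm FRET emission ratio; % is set by controls: 0 for no effect and ±100 for the full control effect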
How it was run: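 Compound effects on IL-6-induced STAT reporter activity were measured in ME-180 cells. After overnight culture, cells were co-treated with 40 pM IL-6 for 5 hrs before beta-lactamase substrate loading at room temperature.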

[5] = biological target: Glucocorticoid receptor (Homo sapiens) (UniProt P04150); test: GR-GFP Redistribution (AID 450;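 active = compounds whose dose series gives a full or clear partial fitted curve of increased nuclear translocation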; note: potency is the fitted concentration of half-maximal effect); conditions: U2OS GR-GFP nuclear translocation, laser cytometry, 2 h
Sequence of Glucocorticoid receptor (Homo sapiens) (P04150 whole entry, looked up, the tested form may be a part): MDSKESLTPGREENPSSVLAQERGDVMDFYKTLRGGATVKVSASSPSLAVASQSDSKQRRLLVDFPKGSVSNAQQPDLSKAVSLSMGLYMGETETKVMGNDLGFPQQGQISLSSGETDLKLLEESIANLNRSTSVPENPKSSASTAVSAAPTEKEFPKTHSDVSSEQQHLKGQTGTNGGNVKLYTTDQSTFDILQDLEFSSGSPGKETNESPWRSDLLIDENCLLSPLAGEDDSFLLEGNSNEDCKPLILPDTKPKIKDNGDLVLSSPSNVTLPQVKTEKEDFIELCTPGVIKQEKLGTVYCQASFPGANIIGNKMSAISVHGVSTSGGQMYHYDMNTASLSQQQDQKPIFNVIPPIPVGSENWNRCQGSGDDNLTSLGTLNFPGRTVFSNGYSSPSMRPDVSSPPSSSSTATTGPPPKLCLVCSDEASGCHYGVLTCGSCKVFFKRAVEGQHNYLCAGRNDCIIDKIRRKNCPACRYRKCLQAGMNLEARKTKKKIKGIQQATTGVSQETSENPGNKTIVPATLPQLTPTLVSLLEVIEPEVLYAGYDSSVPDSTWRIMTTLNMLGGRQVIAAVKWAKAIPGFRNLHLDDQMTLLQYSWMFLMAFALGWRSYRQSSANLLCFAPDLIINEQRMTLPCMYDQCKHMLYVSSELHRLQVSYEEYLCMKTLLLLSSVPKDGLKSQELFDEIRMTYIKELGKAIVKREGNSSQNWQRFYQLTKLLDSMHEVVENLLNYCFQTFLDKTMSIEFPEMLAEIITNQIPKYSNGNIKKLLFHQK

[6] = biological target: Glucocorticoid receptor (Homo sapiens) (UniProt P04150); test: GR-EFC Redistribution (AID 451; calls by dose curve; note: potency is the fitted concentration of half-maximal effect); conditions: CHO-K1 GR-EFC translocation, beta-gal luminescence, 2 h
How it was run: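 Translocation of GR-ED fusion to nuclear EA restores b-gal, read by luminescence after 1 h room-temperature detection. Engineered CHO-K1 biosensor cells, 1,000/well, exposed 2 h at 37 C to titrations up to 46 uM final.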

[7] = biological target: Mitogen-activated protein kinase 10 (Mus musculus) (UniProt Q61831); test: JNK3 AlphaScreen Assay (AID 530);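 note: kinase came from lysate of stimulated human HepG2 cells; signal reports phosphorylation of biotinylated GST-cJun 1-79 at Ser73 with 10 µM ATP; % is set by controls: 0 for no effect and ±100 for the full control effect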
How it was run: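 Kinase buffer: 20 mM Tris-HCl pH 7.6, 10 mM MgCl2, 1 mM DTT, 0.1 mM Na3VO4, 0.01% Tween-20; ATP 10 uM. Substrate biotin-GST-cJun(1-79), enzyme from activated HepG2 lysates. Detection by Ser73 phospho-antibody AlphaScreen.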

[8] = biological target: 3',5'-cyclic-AMP phosphodiesterase 4B (Homo sapiens) (UniProt Q07343); test: qHTS Assay for Inhibitors of PDE-IV (AID 607; active = well fitted activation curve with a large enough effect in the main read-out, with a control signal flat, not every such curve was filed as active; note: % of control where 0% means no effect)
Sequence of 3',5'-cyclic-AMP phosphodiesterase 4B (Homo sapiens) (Q07343 whole entry, looked up): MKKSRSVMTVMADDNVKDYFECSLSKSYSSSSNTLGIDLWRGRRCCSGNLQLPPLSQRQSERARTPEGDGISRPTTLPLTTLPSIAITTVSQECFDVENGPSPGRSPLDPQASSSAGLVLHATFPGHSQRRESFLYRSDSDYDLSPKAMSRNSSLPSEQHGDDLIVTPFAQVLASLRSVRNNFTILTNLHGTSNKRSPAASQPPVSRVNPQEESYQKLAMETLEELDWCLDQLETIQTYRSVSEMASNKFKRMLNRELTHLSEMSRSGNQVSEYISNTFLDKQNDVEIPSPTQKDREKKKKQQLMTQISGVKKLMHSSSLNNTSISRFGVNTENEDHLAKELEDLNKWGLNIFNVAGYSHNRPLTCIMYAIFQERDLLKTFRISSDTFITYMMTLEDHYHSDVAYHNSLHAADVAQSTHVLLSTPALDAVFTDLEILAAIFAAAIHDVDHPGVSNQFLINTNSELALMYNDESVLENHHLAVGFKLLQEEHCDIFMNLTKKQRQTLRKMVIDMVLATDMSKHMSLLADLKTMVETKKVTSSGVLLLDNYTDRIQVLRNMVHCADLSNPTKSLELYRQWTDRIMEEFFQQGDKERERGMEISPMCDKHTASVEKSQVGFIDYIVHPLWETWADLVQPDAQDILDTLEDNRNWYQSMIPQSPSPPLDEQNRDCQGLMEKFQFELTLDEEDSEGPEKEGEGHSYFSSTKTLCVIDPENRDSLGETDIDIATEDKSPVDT
How it was run: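 ACTOne HEK293 cells carry a modified cAMP-gated CNG channel and express endogenous PDE4; plated 1000 cells/well, compounds up to 22.9 uM final. Membrane-potential dye fluorescence (ex 535/em 590) was read; parental cells received 10 uM forskolin + 100 uM RO 20-1724.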

[9] = Cell Viability - BJ (AID 421; calls by dose curve;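 note: potency is the fitted concentration of half-maximal effect; cells exposed to compound for 40 hours at 37 °C before readout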); conditions: BJ fibroblast viability, qHTS
How it was run: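 Luminescent ATP signal (CellTiter-Glo, 20 min at room temperature) served as the read-out of viable BJ cells after 40 hours of compound treatment. Responses were scaled between DMSO and 100 uM tamoxifen, and AC50 values were obtained by Hill modeling.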

[10] = Cell Viability - Mesenchymal (AID 546; active = well fitted curve in the direction sought with a large enough effect; an effect the other way counts as inactive or inconclusive;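 note: cells exposed to compound for 40 hours before reading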)
How it was run: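 CellTiter-Glo luminescence (intracellular ATP, 20 min room temperature) after 40 hr compound exposure at 37 °C of 1000 glomerulus-derived human kidney mesenchymal cells/well; AC50 values obtained by fitting qHTS concentration-response data to the Hill equation.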

[11] = Cellular Toxicity (caspase-3) HepG2 (AID 654; active = well fitted curve in the direction sought with a large enough effect; an effect the other way counts as inactive or inconclusive;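 note: cells exposed to compound for 16 hours before reading; 0% = DMSO alone and 100% = caspase signal from 100 µM tamoxifen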)
How it was run: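 Luminescent Caspase-Glo 3/7 readout after 16 hr compound exposure of human hepatocellular carcinoma HepG2 cells at 37 °C; qHTS concentration-response, normalized DMSO = 0%, 100 uM tamoxifen = 100%; AC50 by standard Hill equation.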

[12] = Cellular Toxicity (caspase-3) HUV-EC-C (AID 656; active = well fitted curve in the direction sought with a large enough effect; an effect the other way counts as inactive or inconclusive)
How it was run: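 HUV-EC-C cells (1000/well) in complete medium, compound-treated 16 h at 37 °C; caspase-3/7 activity read by Caspase-Glo 3/7 luminescence. Normalized to DMSO (basal) and 100 uM tamoxifen (100%); AC50 from Hill-equation concentration-response fits.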

[13] = Cellular Toxicity (caspase-3) MRC-5 (AID 659; active = well fitted curve in the direction sought with a large enough effect; an effect the other way counts as inactive or inconclusive;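 note: 0% = DMSO basal and 100% = 10 µM staurosporine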)
How it was run: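 Luminescent Caspase-Glo 3/7 read-out (1 h, room temperature) after a 16 h, 37 °C compound exposure of MRC-5 lung fibroblasts at 1500 cells/well. Concentration-response AC50 from Hill equation; 0% DMSO, 100% 10 uM staurosporine.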

[14] = Cellular Toxicity (caspase-3) SK-N-SH (AID 661; active = well fitted curve in the direction sought with a large enough effect; an effect the other way counts as inactive or inconclusive;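 note: cells exposed to compound for 16 hours; 0% = DMSO basal and 100% = 10 µM staurosporine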)
How it was run: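 Luminescent Caspase-Glo 3/7 read-out after 16 hr compound exposure of SK-N-SH neuroblastoma cells at 37 °C. Signal increase normalized to DMSO (basal) and 10 uM staurosporine (100%); AC50 from Hill equation fits of qHTS concentration-response data.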

[15] = Cellular Toxicity (caspase-3) Hek293 (AID 664; active = well fitted curve in the direction sought with a large enough effect; an effect the other way counts as inactive or inconclusive;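 note: cells exposed to compound for 16 h at 37 °C before readout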); conditions: HEK293 caspase-3 activation, DMSO = 0%, 100 µM tamoxifen = 100%; at 92.2 µM (top of the series)
How it was run: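 Luminescent Caspase-Glo 3/7 readout (aminoluciferin release) in HEK293 cells after 16 h compound treatment, 37 °C. Normalization: DMSO = basal, 100 uM tamoxifen = 100% stimulation. Concentration-response fitted with standard Hill equation for AC50.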

[16] = biological target: Cytochrome P450 3A4 (Homo sapiens) (UniProt P08684); test: qHTS Assay for Inhibitors and Substrates of Cytochrome P450 3A4 (AID 884; active = well fitted curve in the direction sought with a large enough effect; an effect the other way counts as inactive or inconclusive; note: % is set by controls: 0 for no effect and ±100 for the full control effect; nearly all actives have a fitted effect of over 50% in size)
Sequence of Cytochrome P450 3A4 (Homo sapiens) (P08684 whole entry, looked up): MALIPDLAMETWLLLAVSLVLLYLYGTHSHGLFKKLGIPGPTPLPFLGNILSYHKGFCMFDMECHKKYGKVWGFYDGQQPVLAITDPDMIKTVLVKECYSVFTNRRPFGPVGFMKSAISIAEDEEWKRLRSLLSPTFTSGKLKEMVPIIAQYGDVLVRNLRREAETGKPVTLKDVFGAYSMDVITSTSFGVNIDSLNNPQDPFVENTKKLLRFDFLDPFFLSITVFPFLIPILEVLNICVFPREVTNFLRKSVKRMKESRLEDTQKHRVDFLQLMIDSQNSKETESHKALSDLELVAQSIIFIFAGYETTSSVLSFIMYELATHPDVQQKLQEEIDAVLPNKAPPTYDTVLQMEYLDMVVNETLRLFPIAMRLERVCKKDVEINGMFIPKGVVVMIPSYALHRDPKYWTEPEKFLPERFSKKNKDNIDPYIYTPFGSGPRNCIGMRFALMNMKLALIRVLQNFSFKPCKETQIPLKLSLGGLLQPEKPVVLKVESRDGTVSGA
How it was run: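 Luminescent readout of luciferin produced by CYP3A4 (20 nM) dealkylation of Luciferin-PPXE, 25 uM (its KM). NADPH-driven reaction ran 60 min at RT after 10 min compound preincubation; data scaled to 57 uM ketoconazole as 100% inhibition.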

[17] = MultiTox-Fluor Cytotoxicity Assay - LYMP1-001 - Dead Cells (AID 946; active = well fitted curve in the direction sought with a large enough effect; an effect the other way counts as inactive or inconclusive;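 note: 0% = DMSO and 100% = tetraoctylammonium bromide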)
How it was run: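 AC50 from Hill fit of concentration-response; data normalized to DMSO (basal) and 15 uM tetraoctylammonium bromide (100%). LYMP1-001 lymphoblastoid cells, 2500/well, 16 hr compound at 37 C; dead-cell protease fluorescence, Ex/Em 485/520.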

[18] = Cell Viability - LYMP1-002 - Assay at 16 hr (AID 948; active = well fitted curve in the direction sought with a large enough effect; an effect the other way counts as inactive or inconclusive;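 note: 0% = DMSO alone and full effect = 92 µM tetraoctylammonium bromide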)
How it was run: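 LYMP1-002 human lymphoblastoid cells, 2500/well, were treated with compounds for 16 hr at 37 C in complete medium. Viability was read as intracellular ATP by CellTiter-Glo luminescence, and AC50 was derived from a Hill fit to concentration-response data.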

[19] = biological target: Voltage-gated inwardly rectifying potassium channel KCNH2 (Homo sapiens) (UniProt Q12809); test: qHTS Assay for Small Molecule Inhibitors of the Human hERG Channel Activity (AID 588834; active = well fitted curve in the direction sought with a large enough effect; an effect the other way counts as inactive or inconclusive;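 note: top concentration of the series differs between compounds; % is set by controls: 0 for no effect and ±100 for the full control effect; lower thallium flux fluorescence means stronger hERG block; nearly all actives have a fitted effect of over 50% in size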)
Sequence of Voltage-gated inwardly rectifying potassium channel KCNH2 (Homo sapiens) (Q12809 whole entry, looked up): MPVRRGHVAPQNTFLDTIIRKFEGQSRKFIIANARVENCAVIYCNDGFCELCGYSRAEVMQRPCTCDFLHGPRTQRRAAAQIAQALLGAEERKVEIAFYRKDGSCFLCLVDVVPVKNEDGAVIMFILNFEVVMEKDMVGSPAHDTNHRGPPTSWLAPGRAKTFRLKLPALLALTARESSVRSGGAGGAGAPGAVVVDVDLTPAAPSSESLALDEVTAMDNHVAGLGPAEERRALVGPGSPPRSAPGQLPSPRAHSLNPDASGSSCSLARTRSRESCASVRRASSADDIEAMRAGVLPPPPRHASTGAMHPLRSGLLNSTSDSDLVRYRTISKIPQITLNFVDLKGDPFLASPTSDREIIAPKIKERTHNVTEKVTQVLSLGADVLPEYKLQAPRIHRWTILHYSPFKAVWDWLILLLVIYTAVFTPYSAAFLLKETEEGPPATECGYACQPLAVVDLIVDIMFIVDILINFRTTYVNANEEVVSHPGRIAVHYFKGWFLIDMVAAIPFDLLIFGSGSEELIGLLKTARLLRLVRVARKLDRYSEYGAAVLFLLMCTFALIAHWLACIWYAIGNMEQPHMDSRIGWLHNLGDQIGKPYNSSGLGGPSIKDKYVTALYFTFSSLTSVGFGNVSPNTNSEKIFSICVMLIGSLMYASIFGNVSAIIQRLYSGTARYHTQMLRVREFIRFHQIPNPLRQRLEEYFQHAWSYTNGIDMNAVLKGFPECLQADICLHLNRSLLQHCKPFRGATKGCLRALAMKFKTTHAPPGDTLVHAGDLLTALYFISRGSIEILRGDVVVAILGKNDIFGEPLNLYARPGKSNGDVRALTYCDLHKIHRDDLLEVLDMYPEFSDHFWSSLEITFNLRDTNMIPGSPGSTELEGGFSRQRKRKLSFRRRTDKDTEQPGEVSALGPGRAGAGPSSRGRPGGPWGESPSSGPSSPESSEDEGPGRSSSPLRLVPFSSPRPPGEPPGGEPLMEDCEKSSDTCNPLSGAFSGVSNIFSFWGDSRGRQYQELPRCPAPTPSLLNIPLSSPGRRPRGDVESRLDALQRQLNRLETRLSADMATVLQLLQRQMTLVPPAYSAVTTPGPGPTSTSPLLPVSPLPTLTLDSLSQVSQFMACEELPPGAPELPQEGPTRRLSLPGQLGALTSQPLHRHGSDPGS
How it was run: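 Thallium serves as surrogate for K+ influx through BacMam-delivered hERG in U2OS cells. Compounds are added for about 10 minutes after dye loading; stimulation buffer then starts flux, monitored kinetically on FDSS.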

[20] = biological target: Peroxisome proliferator-activated receptor alpha (Homo sapiens) (UniProt Q07869); test: qHTS assay for small molecule agonists of the peroxisome proliferator-activated receptor alpha (PPARalpha) signaling pathway (AID 651778; active = well fitted curve in the direction sought with a large enough effect; an effect the other way counts as inactive or inconclusive; note: % of control where 0% means no effect); conditions: PathHunter PPARalpha complementation, chemiluminescence, 6 h; active compounds read high
Sequence of Peroxisome proliferator-activated receptor alpha (Homo sapiens) (Q07869 whole entry, looked up): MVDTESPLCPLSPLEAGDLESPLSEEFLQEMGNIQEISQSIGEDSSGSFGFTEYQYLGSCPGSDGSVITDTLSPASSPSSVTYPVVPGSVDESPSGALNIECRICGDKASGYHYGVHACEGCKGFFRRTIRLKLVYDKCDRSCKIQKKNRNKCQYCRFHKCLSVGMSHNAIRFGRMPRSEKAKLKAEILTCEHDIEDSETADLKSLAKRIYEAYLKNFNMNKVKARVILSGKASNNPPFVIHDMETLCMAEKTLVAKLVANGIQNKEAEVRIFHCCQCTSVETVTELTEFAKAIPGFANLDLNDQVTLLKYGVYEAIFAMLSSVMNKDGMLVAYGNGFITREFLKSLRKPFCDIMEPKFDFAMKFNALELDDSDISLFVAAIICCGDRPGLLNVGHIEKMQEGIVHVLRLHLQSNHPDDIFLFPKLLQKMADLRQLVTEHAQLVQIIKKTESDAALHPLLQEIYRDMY
How it was run: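 Chemiluminescence from complemented enzyme reported PPARalpha activation in cells after 6 hr of compound treatment at 37 C. The detection reagent was incubated for 60 min at room temperature, and compounds were scored as agonists.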

N[C@H](Cc1ccc(N(CCCl)CCCl)cc1)C(=O)O
inactive: activity change, negative = inhibition [1] 23.8% [at 38 µM] | activity change, negative = inhibition [3] -21.6% [at 38 µM] | activity, negative = inhibition [4] 4.88% [at 38 µM] | Potency [5] > 46 µM | Potency [6] > 46 µM | Potency [7] | outcome [8]
active: Potency [2] 15.8 µM

COC(=O)[C@H](N)CCCN=C(N)N[N+](=O)[O-]
inactive: activity change, negative = inhibition [1] -2.03% [at 38 µM] | Potency [2] | activity change, negative = inhibition [3] 13% [at 38 µM] | activity, negative = inhibition [4] 3% [at 38 µM] | Potency [5] > 46 µM | Potency [6] > 46 µM | Potency [7] | outcome [8]

CN1C[C@@H](CS(=O)(=O)N(C)C)C[C@H]2c3cccc4c3c(cn4C)C[C@@H]21
active: Potency [2] 25.1 µM
inactive: activity change, negative = inhibition [1] 2.96% [at 38 µM] | activity change, negative = inhibition [3] 4.13% [at 38 µM] | activity, negative = inhibition [4] -10.8% [at 38 µM] | Potency [5] > 46 µM | Potency [6] > 46 µM | Potency [7] | outcome [8]

CC(=O)OCC1=C(C(=O)[O-])N2C(=O)[C@@H](NC(=O)CCC[C@@H](N)C(=O)[O-])[C@@H]2SC1.[Zn+2]
inactive: activity change, negative = inhibition [1] 13.1% [at 38 µM] | Potency [2] | activity change, negative = inhibition [3] 1.01% [at 38 µM] | activity, negative = inhibition [4] -13.9% [at 38 µM] | Potency [5] > 46 µM | Potency [6] > 46 µM | Potency [7] | outcome [8]

CCN(CC)c1ncnc2c1ncn2[C@@H]1O[C@@H](COP(=O)(O)OP(=O)(O)C(Br)(Br)P(=O)(O)O)[C@H](O)[C@@H]1O
inactive: activity change, negative = inhibition [1] 6.32% [at 38 µM] | Potency [2] | activity change, negative = inhibition [3] 8.54% [at 38 µM] | activity, negative = inhibition [4] -1.38% [at 38 µM] | Potency [5] > 46 µM | Potency [6] > 46 µM | Potency [7] | outcome [8]

C[C@@]12CC[C@H]3[C@@H](CCC4=C(O)C(=O)CC[C@]43C)[C@H]1CCC2=O
inactive: activity change, negative = inhibition [1] 4.24% [at 38 µM] | Potency [2] | activity change, negative = inhibition [3] -1.14% [at 38 µM] | activity, negative = inhibition [4] 14.9% [at 38 µM] | Potency [5] > 46 µM | Potency [6] > 46 µM | Potency [7] | outcome [8]

BrCCc1ccccc1
inactive: Potency [9] > 92 µM | Potency [7] | Potency [10] | outcome [11] | outcome [12] | outcome [13] | Potency [14] | caspase-3 activation [15] 0.126% | Potency [16] | outcome [17] | outcome [18] | Potency [19] | max response [20] -3.08%

CCC#N
inactive: Potency [9] > 92 µM | Potency [7] | Potency [10] | outcome [11] | outcome [12] | outcome [13] | Potency [14] | caspase-3 activation [15] -0.76% | Potency [16] | outcome [17] | outcome [18] | Potency [19] | max response [20] -3.95%
